Source: PubChem (The Scripps Research Institute Molecular Screening Center)
TbREL1 primary: TbREL1 inhibition, primary screen. P86926. TbREL1 RNA ligation, FRET fluorescence. inhibition, % at 9.66 µM. 89,000 compounds, 0.49% hits. AID 1117264;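 active means inhibition above the mean inhibition across all screened compounds plus 3 SD, cut at about 11% in these data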;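 further: 0% = plate median of test wells and 100% = NSC42067 control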
Target sequence (P86926 whole entry, looked up): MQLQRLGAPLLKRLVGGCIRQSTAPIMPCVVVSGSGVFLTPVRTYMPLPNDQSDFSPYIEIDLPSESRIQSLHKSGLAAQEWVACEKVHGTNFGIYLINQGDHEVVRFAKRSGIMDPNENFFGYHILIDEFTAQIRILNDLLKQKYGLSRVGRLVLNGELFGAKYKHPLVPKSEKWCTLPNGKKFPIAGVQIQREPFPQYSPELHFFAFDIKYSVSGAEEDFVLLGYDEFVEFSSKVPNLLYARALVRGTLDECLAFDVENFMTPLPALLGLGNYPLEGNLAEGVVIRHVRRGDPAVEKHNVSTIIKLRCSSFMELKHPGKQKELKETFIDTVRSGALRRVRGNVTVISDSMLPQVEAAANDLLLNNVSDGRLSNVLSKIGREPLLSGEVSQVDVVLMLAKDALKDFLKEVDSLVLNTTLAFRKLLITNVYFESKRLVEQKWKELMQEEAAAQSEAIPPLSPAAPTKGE
TbREL1 confirm: TbREL1 inhibition, confirmation; 390 compounds, 37% hits; shares compounds with TbREL1 primary; TbREL1 RNA ligation, FRET fluorescence; inhibition, % at 9.66 µM;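 active means mean inhibition across replicates above a set limit taken from the earlier primary screen, cut at about 11% in these data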;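 further: 0% = REL1 with substrate and DMSO and 100% = REL1 plus control inhibitor NSC42067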
* = called active by the depositor. Only a selection was taken, and hits are over-represented in it overall.

Screening CNCC/C=C1/c2ccccc2CSc2ccccc21 returned TbREL1 primary 5.
COC(=O)[C@]12C[C@H](CC(=O)NCc3ccc(C)o3)C(=O)N(CCC3=CCCCC3)C1=C[C@H](C1CCCC1)O[C@@H]2C was read as TbREL1 primary -1.
Screening CC(C)CCOc1ccc(-c2c(=O)n(OCc3ccc([N+](=O)[O-])cc3)c3ccccc3[n+]2[O-])cc1 returned TbREL1 primary -2.
For Nc1nnc(SCC(=O)c2ccc3ccccc3c2)s1 the results were TbREL1 primary -2.
COC(=O)[C@]12C[C@H](CC(=O)NCc3cccc(C(F)(F)F)c3)C(=O)N(Cc3ccco3)C1=C[C@H](C(C)C)O[C@@H]2C1CC1 was read as TbREL1 primary -2.
`COC(=O)C1=C(C)N(Cc2ccccc2C(F)(F)F)C(=NCc2ccccc2)NC1c1cccc(F)c1` (stereo not given) gave TbREL1 primary 15* and TbREL1 confirm 20*.
CCC(=O)N1CCc2cc(Br)c(S(=O)(=O)NCCCN(CC)Cc3ccccc3)cc21 was read as TbREL1 primary 1.
For O=C1Cc2cc(S(=O)(=O)N3CCN(c4ccc(C(=O)O)cc4)CC3)ccc2N1 the results were TbREL1 primary 4.
`COc1ccc(-n2c(SCC(=O)N(CC(C)C)CC(C)C)nnc2-c2ccncc2)cc1` gave TbREL1 primary -2.
For Cn1cccc1CC(=O)NN=C/C=C\c1ccco1 the results were TbREL1 primary 67* and TbREL1 confirm 2.
Screening CCCCCC[N+](C)(C)CC/C=C1/c2ccccc2Sc2ccc(Cl)cc21 returned TbREL1 primary 14* and TbREL1 confirm 14*.
Screening COc1ccc(CCNC(=O)Cn2ncc3c2-c2cc(C)ccc2OC3)cc1 returned TbREL1 primary -3.
For COc1cccc(C(CC2=CCCCC2)NC(=O)C(F)(F)F)c1 (stereo not given) the results were TbREL1 primary -3.
`O=c1cc(N2CCN(c3cccc(C(F)(F)F)c3)CC2)[nH]c(=O)n1-c1ccccc1` gave TbREL1 primary -4.
Screening CC(=O)Nc1cc2c3ccccc3ccc2c2ccccc12 returned TbREL1 primary 32* and TbREL1 confirm 5.
Cc1cc(C)cc(N(CC(=O)NC2CCC(C)CC2)S(=O)(=O)c2ccc([N+](=O)[O-])cc2)c1 (stereo not given) was read as TbREL1 primary -1.
For Cc1cc(C)n(CCC(=O)N/N=C/c2ccccc2O)n1 the results were TbREL1 primary 1.
Screening CON(Cc1ccccc1)S(=O)(=O)c1ccccc1Br returned TbREL1 primary 2.
Screening COC(=O)C1=C(C)N(Cc2cccc(C(F)(F)F)c2)C(=NCc2ccc(OC)cc2)NC1c1ccccc1C(F)(F)F (stereo not given) returned TbREL1 primary 12* and TbREL1 confirm 23*.
Screening Cc1ccc(-n2c(SCc3cccc(F)c3)nnc2-c2cccc(C)c2)cc1 returned TbREL1 primary 6.
`CC(=O)C(C(C)=O)C1(O)C(=O)c2ccccc2C1=O` gave TbREL1 primary 7.
For O=C(NC1CCCCN(Cc2ccc(Cl)cc2)C1=O)c1ccccc1 (stereo not given) the results were TbREL1 primary 4.
Screening Cn1c(=O)cc(OCCCC(=O)Nc2cc(C(F)(F)F)ccn2)c2ccccc21 returned TbREL1 primary 2.
Screening C/C(=N\NC(=O)Cc1cccs1)c1ccco1 returned TbREL1 primary 7.
Screening O=C(NCCCO)c1ccc2nc(-c3ccco3)c(-c3ccco3)nc2c1 returned TbREL1 primary 11* and TbREL1 confirm 19*.
Screening CCCCOCCCNC(=O)C[C@@H]1C(=O)N(CCc2ccc(Cl)cc2)C2=CCCC[C@]21C(=O)OCC returned TbREL1 primary -3.
For COc1ccc(C(=O)c2c(C(F)(F)F)oc3c2C(=O)c2ccccc2C3=O)cc1OC the results were TbREL1 primary 4.
For C=CCn1c(SCc2c(Cl)cccc2Cl)nnc1-c1cccc(C)c1 the results were TbREL1 primary 4.
For O=C(CN1C(=O)C2(OCCCO2)c2ccccc21)NCc1ccc2ccccc2c1 the results were TbREL1 primary -3.
Screening O=C(/C=C/c1cn(-c2ccccc2)nc1-c1cccnc1)NCCN1CCOCC1 returned TbREL1 primary 2.
For COc1ccccc1N(Cc1ccccc1)S(=O)(=O)c1cccc(C(=O)Nc2cc(C)ccn2)c1 the results were TbREL1 primary 2.
`Cc1ccc(N2C(=O)c3ccc(C(=O)O)cc3C2=O)cc1C` gave TbREL1 primary 0.
Screening CCN(c1ccccc1)S(=O)(=O)c1ccc(C(=O)N(CCCN(C)C)c2nc3c(C)cccc3s2)cc1 returned TbREL1 primary 13* and TbREL1 confirm 11*.
C#CCOCCOCCOCCNc1nc(N2CCOCC2)nc(N2CCN(C(=O)CCCCCCCCCCNC(=O)[C@H](CO)n3cc(CCCSC)nn3)CC2)n1 was read as TbREL1 primary -3.
`O=C(Nc1cccc(F)c1)O[C@@H]1CC[C@@]23CCCN2C(=O)CCC[C@H]3C1` gave TbREL1 primary -1.
CN1C(=O)C(=O)N2C(=C[C@]3(c4c[nH]c5ccccc45)c4ccccc4N[C@H]23)C1=O was read as TbREL1 primary 2.
NC(=O)c1ccc(NC(=O)COc2ccc(-n3cnnn3)cc2)cc1 was read as TbREL1 primary 1.
Cc1ccc(-n2c(SCC(=O)Nc3cccc4ccccc34)nnc2-c2cccs2)cc1 was read as TbREL1 primary 0.
`COc1ccc(C2OCCNC3C2C(=O)N(Cc2ccc(OC)cc2OC)C3Cc2ccccc2)cc1` (stereo not given) gave TbREL1 primary 1.
`CCOc1ccc(-n2c(SCC(=O)Nc3ccc(S(=O)(=O)Nc4nccs4)cc3)nnc2-c2ccc(C(C)(C)C)cc2)cc1` gave TbREL1 primary -2.
For O=C(c1cc(-c2ccc(F)cc2)no1)N1CCN(Cc2ccc3c(c2)OCO3)CC1 the results were TbREL1 primary -3.
For O=Cc1ccc(-c2ccc(C(=O)O)cc2)o1 the results were TbREL1 primary 8.
`COC(=O)c1cnn2c(C)c(Cc3cccc(F)c3)c(C)nc12` gave TbREL1 primary 16* and TbREL1 confirm 2.
`COCCCNCCCCOc1c(Cl)cc(C)cc1Br` gave TbREL1 primary 12* and TbREL1 confirm 8.
`Cc1ccc(-c2cc(C(=O)NN=Cc3cc(Br)ccc3O)[nH]n2)cc1C` gave TbREL1 primary 0.
For CCOC(=O)Cc1nnc(NC(=O)c2ccccc2OCC)s1 the results were TbREL1 primary -2.
For O=C(NCc1cc(C(F)(F)F)ccc1Cl)c1cccc2c1C(=O)c1ccc(N3CCCCC3)cc1S2(=O)=O the results were TbREL1 primary 41* and TbREL1 confirm 4.
CN(c1ccccc1)S(=O)(=O)c1cccc(C(=O)NC2CC(C)(C)NC(C)(C)C2)c1 was read as TbREL1 primary 1.
For C[C@H]1[C@@H](OC(=O)N2CCN(c3ccccc3)CC2)CC[C@@]23CCCN2C(=O)CCC[C@@H]13 the results were TbREL1 primary -4.
`CC(C)(C)c1ccc(-c2nnc3sc(COc4ccccc4)nn23)cc1` gave TbREL1 primary 2.
For CCCC1CCC2(CC1)CCC2OC(=S)Nc1ccccc1C(F)(F)F (stereo not given) the results were TbREL1 primary -3.
